# Out of some 420,000 compounds screened, about 50,000 (12%) were called active. Inconclusive results (about 26%) are left out. Calls follow the shape of the dose curve; as a rule, active = well fitted inhibition curve with a large enough effect; inconclusive = small, poorly fitted or top-dose-only effect; inactive = flat fitted curve, though single readings scatter. This excerpt belongs to a sample that is enriched for actives. *1 amine or outer side, *2 acyl side, *3 side chain or, on linkers, in order; H or OH if unused. Where a SMILES comes first, the peptide text is derived from it. Bridges are numbered along the chain shown (N, C = ends). [ ]: non-standard residue; d: D form. The star is where a group is joined. X12 = NC1=N[C@@H]([C@H](N[*:1])C(=O)[*:2])C[C@H](O)N1; ΔAla(Z-3-ureido) = NC(=O)N/C=C(\N)C(=O)O; β3hOrn = NCCC[C@H](N)CC(=O)*; Dap = NC[C@H](N)C(=O)O
# Assay: qHTS for Inhibitors of human tyrosyl-DNA phosphodiesterase 1 (TDP1): qHTS in cells in presence of CPT; also: nearly all actives have a fitted effect of over 55% in size
# Settings: chicken DT40 Tdp1-/-;hTDP1 cells + 20 nM CPT, ATP luminescence, 48 h; series mostly up to 46.2 µM; activity change, negative = growth inhibition: at the top concentration
# Method in brief: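 Chicken DT40 Tdp1-/- cells complemented with human TDP1, 400 cells/well, exposed to compounds plus 20 nM camptothecin for at least 48 h at 37 C; viability read as ATP content by CellTiter-Glo luminescence.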
# % is scaled to controls: 0 for no effect and ±100 for the full control effect; potency is read from the fitted curve at half-maximal effect.
Compound,"activity change, negative = growth inhibition",Potency
COCCOC(=O)C1=C(C)NC(=O)NC1c1cc2c(cc1Br)OCO2 (stereo unspecified),17.9% (inactive),–
CCCOc1ccc(N/C=C/C(=O)C(C)(C)C)cc1,-14.5% (inactive),–
CCCCc1nnc(NC(=O)CS(=O)(=O)Cc2ccccc2)s1,3.05% (inactive),–
O=S1(=O)CC(N2CCN(CCO)CC2)CN1Cc1cn(Cc2ccc(Cl)cc2)nn1 (stereo unspecified),-27% (inactive),–
COC(=O)c1ccc(Cc2ccccc2)o1,3.76% (inactive),–
O=C(O)CSCc1ccc(C(=O)O)o1,-5.59% (inactive),–
N#C/C(C(=O)N1CCOCC1)=C1/SC(Cc2ccc(F)cc2)C(=O)N1c1ccccc1 (stereo unspecified),10.3% (inactive),–
O=C(CCSCc1ccccc1F)N1CCN(c2ccc(Cl)cc2)CC1,–,23.1 µM (active)
Cc1cc(/C=N/Nc2ccc([N+](=O)[O-])cn2)c(C)n1-c1cccc(C(=O)O)c1,-21.9% (inactive),–
CCN1C(=NCCc2cccnc2)N[C@@H](c2ccccc2)[C@H](C(=O)OC)[C@H]1C,-27.5% (inactive),–
COc1ccc(/C=C/C(=O)Nc2cccnc2)cc1OC,16.1% (inactive),–
c1ccc2c(c1)OC1OC2Oc2ccccc21,-22.8% (inactive),–
O=C(NC1CCCC1)C1CCN(C(=O)Nc2cccc(Cl)c2)CC1,0.714% (inactive),–
CCOc1cccc2cc(C(=O)OCC(=O)Nc3c(C)cccc3CC)c(=O)oc12,-27.3% (inactive),–
Cc1ccc(F)c(NC(=O)CCOc2ccccc2C)c1,-23.1% (inactive),–
CCCn1c(C(C)Nc2nc(-c3ccc(C)cc3)cs2)nc2cc(Cl)c(N3CCCCC3)cc21 (stereo unspecified),-17.2% (inactive),–
CCCC(=O)N1CCC(CCC(=O)NC2CC2)CC1,12.6% (inactive),–
CC(c1ccco1)N(C(=O)c1ccc(S(=O)(=O)N2CCCCC2)cc1)c1ccccn1 (stereo unspecified),-17.2% (inactive),–
COCCn1nnnc1C(c1cc2ccc(OC)cc2[nH]c1=O)N1CCc2ccccc2C1 (stereo unspecified),-27.8% (inactive),–
Cc1cc(-c2ccccc2)nc(N2CCC(C(=O)NC34CC5CC(CC(C5)C3)C4)CC2)n1,-20% (inactive),–
O=C(Nc1nonc1-c1ccc(Cl)cc1)c1ccco1,-16.8% (inactive),–
O=C(Nc1cccc([N+](=O)[O-])c1)Nn1cnnc1,-8.2% (inactive),–
O=C(NCc1ccccc1)C1=C[C@@H](C2CCCCC2)C[C@@H](OCc2ccc(CO)cc2)O1,–,16.4 µM (active)
COC(=O)c1ccc(COC(=O)CNC(=O)c2cccc(OC)c2)o1,1.46% (inactive),–

Compound,"activity change, negative = growth inhibition",Potency
Cc1ccc(-c2cn3c(n2)sc2cc(C(=O)NCCCc4ccccc4)ccc23)cc1,–,14.6 µM (active)
COc1ccc(/C=N/NS(=O)(=O)c2ccc(NC(C)=O)cc2)cc1,-22.2% (inactive),–
CC(NS(=O)(=O)c1ccc(OCC(=O)N2CCCC2)cc1)c1ccccc1 (stereo unspecified),-4.52% (inactive),–
CCOC(=O)c1cccc(NC(=O)c2cc(CN3CCCC3)on2)c1,-20.3% (inactive),–
CC(=O)N1CCc2c(sc(NC(=O)CCS(=O)(=O)c3ccccc3)c2C#N)C1,–,20.6 µM (active)
COn1c(-c2ccc(Cl)cc2Cl)nc2ncccc21,-23.2% (inactive),–
O=C(CCc1ccccc1)NCc1ccc2c(c1)CCN2C(=O)c1ccccc1,–,10.3 µM (active)
COc1ccc(S(=O)(=O)Nc2ccc3oc(C)c(C(C)=O)c3c2)cc1,–,3.26 µM (active)
COc1cc(C(=O)Nn2c(O)c(C3=c4ccccc4=NC3=O)sc2=S)ccc1O,0.512% (inactive),–
COC(=O)c1ccc(NCC(=O)c2ccccc2)cc1,-1.26% (inactive),–
COc1ccc(-n2nc(C(=O)NCC(=O)N3CCC(C(N)=O)CC3)c3ccccc3c2=O)cc1OC,-4.29% (inactive),–
COc1ccc(-c2nc3ccccc3o2)cc1NC(=O)c1cc([N+](=O)[O-])ccc1N1CCOCC1,1.85% (inactive),–
COC(=O)c1ccc(CN2C(=O)C(Cc3ccccc3)ON=C2c2ncccc2C)o1 (stereo unspecified),-16.6% (inactive),–
O=c1oc(/C=C/c2ccccc2)nc2ccccc12,-3.35% (inactive),–
CC1(C(=O)Nc2cccc3c2CCCC3)CCN1C(=O)CCc1ccc(Cl)cc1Cl (stereo unspecified),–,20.6 µM (active)
COc1ccccc1-n1c(-c2cc(-c3ccco3)[nH]n2)n[nH]c1=S,-13% (inactive),–
CN(c1ccc(O)cc1)c1nc(-c2cccnc2)cs1,-24.2% (inactive),–
C/C(=N\Nc1nc(N2CCOCC2)nc(N2CCOCC2)n1)c1ccc([N+](=O)[O-])cc1,9.59% (inactive),–
CC(=O)Nc1ccc(Oc2ccc3c(c2)C(=O)NC3=O)cc1,25.5% (inactive),–
O=Cc1cn(-c2ccccc2)nc1-c1ccccn1,-24% (inactive),–
Cc1nc(-c2ccccc2)sc1C(=O)/C=C/N(C)C,–,23.1 µM (active)
C=C(C)c1cccc(C(C)(C)NC(=O)NCCN(CC)CC)c1,-18.1% (inactive),–
COc1ccc(CC(=O)N/N=C(\C)c2ccccn2)cc1,–,3.66 µM (active)
COc1ccccc1CNC(=O)COC(=O)c1cccs1,-22.4% (inactive),–

Compound,"activity change, negative = growth inhibition",Potency
CCOC(=O)N1CCN(Cc2nc(N)nc(Nc3ccc(C)cc3)n2)CC1,-20.9% (inactive),–
Cn1nccc1/C=N\NC(=O)c1ccc(Cl)cc1,-7.55% (inactive),–
NS(=O)(=O)c1ccc(CNC(=O)c2cc(S(=O)(=O)N3CCOCC3)ccc2N2CCCC2)cc1,-10.3% (inactive),–
O=C(Nc1ccccc1)Nc1ccc(C(F)(F)F)cn1,-14.5% (inactive),–
CC1CCc2c(c3ccccc3[nH]c2=O)O1 (stereo unspecified),1.58% (inactive),–
CCCN(CCC)c1c([N+](=O)[O-])c(=O)oc2ccccc12,28.2% (inactive),–
NCCC[C@H](N)CC(=O)N[C@H]1CNC(=O)[C@H]([C@H]2C[C@H](O)NC(N)=N2)NC(=O)/C(=C/NC(N)=O)NC(=O)[C@H](CO)NC(=O)[C@H](CO)NC1=O (β3hOrn-[Dap]SS[ΔAla(Z-3-ureido)][X12]; lactam 1-C),-9.6% (inactive),–
O=C(CN1C(=O)c2ccc([N+](=O)[O-])cc2C1=O)Nc1nnc(C2CC2)s1,17% (inactive),–
CC(CN1CCCCC1)c1ccccc1 (stereo unspecified),2.22% (inactive),–
CN(CC(=O)Nc1ccccc1Cl)C(=O)COc1cccc2c1OC(C)(C)C2,-16.5% (inactive),–
C=CCC[C@@H](Cc1ccc(F)cc1)C(=O)OC[C@@H](C)NC(=O)[C@H](CC=C)CC(=O)N(CCO)Cc1ccccc1,–,13 µM (active)
CNC(=O)COc1ccc(S(=O)(=O)Nc2ccccc2)cc1,3.15% (inactive),–
CCc1cccc(CC)c1NC(=O)COc1ccccc1C(=O)c1cc(C#N)c(=O)n(C2CCCCC2)c1,–,18.4 µM (active)
O=C(Nc1ccc(OCCO)cc1)c1csc([C@H]2C[C@H](O)[C@@H](CO)O2)n1,-18% (inactive),–
CCCN1C2CCCC1CC(NC(=O)c1cccc(OC)c1)C2 (stereo unspecified),-5.4% (inactive),–
COc1cccc(CNCCc2c[nH]c3ccccc23)c1OCc1ccccc1F,–,10.3 µM (active)
CC(=O)OCCOCn1cnn2c(=O)c(Br)c(C)nc12,1.1% (inactive),–
Cc1ccc(CSCC(=O)N(C)CC(=O)Nc2ccc(C)cc2)cc1,-19.8% (inactive),–
CC(C)(C)S(=O)(=O)N1Cc2cc(CO)cc(CCO)c2[C@H]1CCO,-2.54% (inactive),–
CCOC(=O)C1CCN(C(=O)Nc2cccc(OC)c2)CC1,2.86% (inactive),–
COc1ccc(CC(N)c2csc(NC(=O)Nc3ccc(C(C)C)cc3)n2)cc1 (stereo unspecified),–,6.51 µM (active)
Cn1c(=O)oc2cc(S(=O)(=O)CCC(=O)NCCc3ccc(Cl)cc3)ccc21,-4.8% (inactive),–
CC1(C(=O)NS(=O)(=O)c2ccccc2)CCN1C(=O)c1ccccc1 (stereo unspecified),5.22% (inactive),–
Nc1c(N(CCCO)C(=O)C2CCCC2)c(=O)[nH]c(=O)n1Cc1ccccc1,-20.6% (inactive),–

Compound,"activity change, negative = growth inhibition",Potency
CC(C)(C)Cc1nnc(NC(=O)c2cc(-c3ccccc3)nc3ccccc23)s1,1.81% (inactive),–
O=C(/C=C/c1cccc([N+](=O)[O-])c1)OCC(=O)N1CCOCC1,-14.9% (inactive),–
COc1ccc(C(=O)N/N=C(\C)CC(=O)Nc2ccc(Cl)cn2)cc1,22.2% (inactive),–
Cc1ccc(S(=O)(=O)N2CCC(C(=O)NCC3CCCO3)CC2)cc1 (stereo unspecified),-17% (inactive),–
Cc1ccc(OCc2cc(C(=O)N(C)CCn3ccnc3C)no2)cc1C,-13.2% (inactive),–
O=C(CSc1nnc(-c2ccccn2)n1-c1ccccc1)Nc1ccc2c(c1)OCO2,1.97% (inactive),–
CC(C)CNc1ncnc2c1nnn2C,-14.1% (inactive),–
O=c1[nH]c2ccccc2s1,-3.32% (inactive),–
CCCCSc1ncnc2c1sc1nc(N3CCOCC3)c3c(c12)CCCC3,-0.216% (inactive),–
C[C@H]1CN([C@@H](C)CO)C(=O)CCCn2cc(nn2)CO[C@@H]1CN(C)S(=O)(=O)c1ccc(-n2cccn2)cc1,-13.4% (inactive),–
Cc1cc(OCCCC(=O)NCCN2C(=O)S/C(=C\c3cccnc3)C2=O)ccc1Cl,–,8.2 µM (active)
Cc1ccc(C)c(N2CCN(C(=O)Cc3c(C(=O)O)c(C)cn3C)CC2)c1,-19.6% (inactive),–
COc1ccccc1N1CCN(c2ncnc3sc(C)c(-c4ccccc4)c23)CC1,–,23.1 µM (active)
CCCCNC(=O)c1ccc2c(c1)NC(=O)C(C(C)C)N2 (stereo unspecified),-22% (inactive),–
CC1(C)CC(N2CCN(C(c3ccccc3)c3ccccc3)CC2)=CC(=[N+]2CCCCC2)C1,–,0.164 µM (active)
COc1ccc(CCn2cc3c(c2-c2ccc(Br)cc2)c(=O)n(C)c(=O)n3C)cc1OC,–,23.1 µM (active)
CCN(CC)S(=O)(=O)c1ccc2c(c1)c(=O)c(C(=O)N1CCN(c3cccc(Cl)c3)CC1)cn2C,-62.1% (inactive),–
CC1CCCCC12NC(=O)N(CC(=O)OCC(=O)NCc1ccc(F)cc1)C2=O (stereo unspecified),6.76% (inactive),–
COc1ccc(CN2C(=O)C(CC(=O)NCCN3CCOCC3)CC(C(=O)N(C(C)C)C(C)C)=C2C)cc1 (stereo unspecified),-29.1% (inactive),–
CCCCOC(=O)CSc1ncnc2sc3c(c12)CCC(C)C3 (stereo unspecified),-16.3% (inactive),–
Cc1cccc(NC(=S)NCCc2ccc(Cl)cc2)c1C,–,18.4 µM (active)
Cc1c(C)n2c(SCC(=O)N3CCCC3)nnc2[nH]c1=O,-2.74% (inactive),–
O=C(CCc1nc2ccccc2c(=O)[nH]1)OCC(=O)c1cccc(Cl)c1,-1.52% (inactive),–
CN(Cc1ccc(F)cc1)C(=O)CN1C(=O)c2ccccc2S1(=O)=O,6.12% (inactive),–

# From PubChem BioAssay AID686979 (National Center for Advancing Translational Sciences (NCATS), 2013)
